Screening data (PubChem BioAssay)
Pf growth 96h: Primary qHTS for delayed death inhibitors of the malarial parasite plastid, 96 hour incubation; P. falciparum luciferase reporter growth, 96 h; Potency, µM (doses to about 28.7 µM), without a hit: at the highest dose activity change, negative = inhibition, actives largely listed as inhibitors; 6.9% of 320,000 active; AID 504834, 2011; also: potency is read from the fitted curve at half-maximal effect; % is scaled to controls: 0 for no effect and ±100 for the full control effect
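Cell-based qHTS: luciferase-tagged P. falciparum in erythrocytes (2% hematocrit, 0.05% parasitemia final) incubated with compounds for 96 hours, 37 C, 5% CO2; luciferase detection reagent then added and luminescence measured.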
Pf growth 48h: Primary qHTS for delayed death inhibitors of the malarial parasite plastid, 48 hour incubation; P. falciparum luciferase growth in erythrocytes, 48 h; Potency, µM (titrated, usually from 28.7 µM), without a hit: top-dose activity change, negative = inhibition, actives largely listed as inhibitors; 5.9% of 310,000 active; also: potency is read from the fitted curve at half-maximal effect; % is scaled to controls: 0 for no effect and ±100 for the full control effect
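Compounds are pin-transferred into medium, infected erythrocytes (2% hematocrit, 0.1% parasitemia final) are added, and plates sit one parasite generation at 37 C in 5% CO2. Detection reagent is then added and luminescence measured.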
NS1 inh: qHTS Assay for Inhibitors of Influenza NS1 Protein Function; Potency, µM (top dose mostly 46.1 µM), inactives show at the highest dose activity, positive = more growth; 0.4% of 270,000 active; AID 2326, 2010; calls by dose curve; also: potency is read from the fitted curve at half-maximal effect; actives are rising curves; nearly all actives have a fitted effect of over 50% in size
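Recovery from NS1-induced slow growth read by OD600 in budding yeast switched to galactose assay medium (pH 6.0, -URA) at 1:100 dilution. Compound 23 nl per well; the matching strain lacking NS1 serves as control.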
Sm TGR block: qHTS Assay for the Inhibitors of Schistosoma Mansoni Peroxiredoxins; Schistosoma mansoni thioredoxin glutathione reductase (TGR), Q962Y6; purified TGR, DTNB reduction, TNB absorbance 405 nm; Potency, µM (series often up to 114 µM), for the others: at the top dose activity change, negative = inhibition, actives largely listed as inhibitors; 3% of 360,000 active; also: potency is read from the fitted curve at half-maximal effect; % is scaled to controls: 0 for no effect and ±100 for the full control effect; nearly all actives have a fitted effect of over 60% in size
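Kinetic colorimetric format: TGR-catalysed, NADPH-driven DTNB reduction monitored via TNB absorbance. Enzyme dispensed at 20 nM; compound exposure 15 min at room temperature before reaction start.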
Shiga inhibitor: A qHTS for Small Molecule Inhibitors of Shiga Toxin; Vero cells, Shiga toxin protein synthesis inhibition reporter; inhibition, % at 38.7 µM; 9.2% of 290,000 active; AID 2315, 2010; in the data active = inhibition mostly above about 28%, no sharp cut-off; inactive = mostly below about 43%; also: 0% is about no effect
CHX counter: Cycloheximide Counterscreen for Small Molecule Inhibitors of Shiga Toxin | cell reporter, cycloheximide protein synthesis inhibition counterscreen | max response, % | 12% of 300,000 active; in the data active = max response mostly above about 13%, no sharp cut-off; inactive = mostly below about 14%; also: read at 38.3 µM for the half of the compounds with a filed dose; 0% is about no effect
Active calls of the source: *; u = inconclusive; x = no result shown; + = active, no number; [ ] = remark or other dose. Rows were chosen to be rich in hits. Some 21% of all compounds tested hit in one or more screens of this group. Unless noted, calls follow the shape of the dose curve; as a rule, active = well fitted curve in the direction sought with a large enough effect; inconclusive = small, poorly fitted or top-dose-only effect, or another doubt; inactive = no such curve, though single readings can be large; an effect the other way counts as inactive or inconclusive.

SMILES	Pf growth 96h	Pf growth 48h	NS1 inh	Sm TGR block	Shiga inhibitor	CHX counter
CSc1ccc(C(=O)N2CCc3ccc(NC(=O)c4ccccn4)cc3C2)cc1	14.7µM*	u	-3.6%	7.8%	106.6*	58.4*
CCCCCCC(=O)N(O)C1CC(=O)N(c2ccc(Br)cc2)C1=O (configuration not stated)	2.5%	13.1µM*	-66.4%	0.708µM*	-11.8	-3.5
Nc1nonc1C(=O)NCCNC(=O)c1ccc(Cl)cc1	u	24.5%	1.5%	-0.1%	5.1	-5.1
CCOC(=O)Cn1c(=O)cc(C)c2c(C)nn(-c3cccc(F)c3)c21	x	x	x	0.1%	x	x
CCOc1ccc(OCc2cccc(C(=O)N3CCCCCC3)c2)cc1	12.3%	301.8%	x	-1.3%	+	64.8*
O=C(NCCc1ccccc1)c1cc(-c2ccco2)on1	45.1%	496.0%	-12.1%	-9.0%	104.2*	44.5*
O=C(CSc1ncc2c(n1)-c1ccccc1N(Cc1ccc(F)cc1)S2(=O)=O)NCCc1ccccc1	x	x	x	1.9%	x	x
CC(C)c1nnc(SCC(=O)NCc2ccco2)n1C	18.4%	0.7%	4.7%	u	-14.4	-2.2
CCCCn1c2ccc(F)cc2c2nnc(SCCN3CCCCC3)nc21	-1.8%	u	2.2%	-28.3%	-6.5	-1.4
Fc1ccccc1CCNCc1ccccc1	24.9%	20.8%	6.5%	-10.6%	3.8	1.6
CCOC(=O)Nc1ccc(C)cc1NC(=O)OCC	u	-14.5%	-2.7%	-2.2%	-2.4	-1.0
O=C(NCc1ccccc1)c1ccc(Oc2ccc(C(=O)NCc3ccccc3)cc2)cc1	u	x	4.4%	-15.1%	-2.2	-2.7
CCCCn1c(SCC(=O)NCc2ccco2)nnc1-c1ccoc1C	-7.9%	-1.6%	6.7%	28.2µM*	-2.7	-1.0
Cn1c(=O)n(-c2ccc3c(c2)OCO3)c2nc(-c3ccc(Cl)cc3)nc(C(N)=O)c21	x	x	x	-1.8%	x	x
CCn1c(=O)n(CC)c2cc(N3CCCCC3)c(NC(=O)Nc3cc(C)cc(C)c3)cc21	x	x	x	-16.9%	x	x
CCCOc1ccc(/C(O)=C2/C(=O)C(=O)N(CCN(C)C)C2c2ccco2)cc1 (configuration not stated)	u	34.7%	-7.2%	44.7µM*	73.8*	36.8*
Cn1c2ccccc2c2nnc(SCC(=O)Nc3cccc(O)c3)nc21	u	6.0%	4.9%	0.0%	23.5	10.6*
C=CCOC(=O)COc1ccc2c(C)c(CC)c(=O)oc2c1	u	7.0%	-45.0%	1.6%	-4.7	-2.2
CC(C)CC(NC(=O)COc1ccccc1)C(=O)O (configuration not stated)	11.7µM*	-2.3%	5.3%	3.2%	-20.6	-2.8
Cc1nn(C)c(C)c1/C=C/C(=O)c1ccccc1	-17.1%	x	-49.3%	-1.4%	35.6*	26.8*
CCOC(=O)N1CCC(N2C(=O)c3ccccc3C2Nc2ccc3c(c2)OCCO3)CC1 (configuration not stated)	39.2%	x	-40.0%	-32.0%	127.8*	161.5*
CC1=C(C(=O)Nc2ccccc2)C(c2ccccn2)n2ncnc2N1 (configuration not stated)	0.1%	-0.1%	6.3%	-6.0%	-16.4	-1.0
COc1ccc(Cl)cc1NC(=O)C(C)N(C)Cc1cccc(Cl)c1Cl (configuration not stated)	6.57µM*	11.7µM*	-2.5%	3.0%	-16.0	-2.8
COc1ccccc1CCNC(=O)Cc1c(C)c2c(cc(C)c3c(C)coc32)oc1=O	x	x	x	2.3%	x	x
O=C(c1ccc(Cl)cc1)N(c1ccccn1)C1CCCCC1	-41.8%[5.75 µM]	-33.0%[5.75 µM]	-8.8%	7.8%	-9.6	0.4
SMILES	Pf growth 96h	Pf growth 48h	NS1 inh	Sm TGR block	Shiga inhibitor	CHX counter
CCCCS(=O)(=O)N1CN(S(=O)(=O)CCCC)C2NC(=O)NC21 (configuration not stated)	113.5%	35.6%	u	35.5µM*	21.9	45.2*
COc1ccc2[nH]c(=O)c(CNc3cc(C)ccc3C)cc2c1	-1.6%	-16.9%	-1.4%	-0.7%	43.5*	13.8*
CCCNc1nc(NCC)nc(OC)n1	u	5.3%	6.1%	8.5%	3.2	-1.4
COc1ccc(Br)cc1/C(C)=N/NC1=NCCN1	x	1.9%	-9.3%	-14.0%	-18.1	-1.7
COc1ccc(NC(=O)CSc2nc3[nH]c(=O)cc(O)c3s2)c(OC)c1	1.0%	10.4µM*	x	1.7%	x	x
O=C(NNC(=O)C(O)(c1ccccc1)c1ccccc1)C1CC1	2.8%	8.8%	5.5%	9.2%	-10.6	-2.5
C/C(=N\NC(=O)c1ccc(C)cc1C)c1ccc2c(c1)Nc1ccccc1S2	-13.5%	5.2%	23.3%	3.2%	39.8*	29.7*
O=S(=O)(c1ccc(Br)cc1)c1nc(-c2ccccc2)oc1NCCN1CCOCC1	9.28µM*	u	2.2%	-5.3%	-12.2	12.6
O=C(NNC(=S)NC1CCCCC1)c1ccccc1Br	u	13.1µM*	10.6%	6.5%	2.0	8.6
NS(=O)(=O)c1cccc(NC(=O)CSc2ccccn2)c1	x	46.0%	4.8%	-9.7%	51.1	28.5*
CC(C)C(NC(=O)CSc1ccc(Cl)cc1)C(C)C	u	x	-15.1%	-12.2%	-2.9	-9.5
COc1ccc(CN=C(N)N=C(N)N)cc1Cl	23.6%	u	x	4.0%	-13.9	-1.2
O=[N+]([O-])c1ccc(Sc2cccc3cccnc23)c([N+](=O)[O-])c1	x	-10.0%	-47.0%	-11.2%	12.6	19.1*
CCCN1C(=O)S/C(=C/c2ccc(N3CCOCC3)o2)C1=O	41.2%	47.3%	-33.1%	1.41µM*	66.3*	46.9*
CCOC(=O)C(NC(=O)C(Cc1ccc(N(CCCl)CCCl)cc1)NC(C)=O)C(C)C (configuration not stated)	3.6%	-18.2%	1.4%	x	5.7	-2.2
O=C(NC1CC1)c1ccc2c(c1)ncn2C1CCCC1	54.0%	55.7%	-7.5%	2.7%	68.6*	33.1*
Cc1cc(OCC(=O)Nc2ccc(N3CCN(C(=O)c4ccco4)CC3)cc2)cc(C)c1Cl	u	9.28µM*	-3.3%	0.0%	-10.6	-1.7
CCOC(=O)CC(NC(=O)c1cccs1)c1ccc(C)cc1 (configuration not stated)	22.7%	-12.8%	3.1%	11.2%	-2.1	-3.2
O=C(Nc1nc(-c2ccncc2)cs1)c1ccc(F)cc1	26.2%	0.0%	10.0%	0.8%	-6.5	5.7
CC(/C=C/C(=O)c1ccc(C)cc1)=C\c1ccccc1	156.4%	79.9%	-6.8%	1.9%	22.0	17.7*
